outcome, potentiation and inhibition data for 16 compounds are collected here from PubChem BioAssay.

Test [1] relates to TRPC4 beta (transient receptor potential cation channel C4), mouse. Briefly: activators of mouse TRPC4 channel, confirmation, cell-based, Fluo4 calcium, HEK293 TRPC4beta/mu-opioid, duplicates, 10 µM (AID 2426;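 active means fluorescence ratio normalized to control raised more than 50% in primary screen plus both repeat runs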). Conditions: Fluo4 calcium fluorescence, at 10 µM; active compounds read high.
Test [2] relates to transient receptor potential cation channel C4 beta (TRPC4), mouse. Briefly: activators of mouse TRPC4 channel, confirmation, cell-based, second round, Fluo4, HEK293 TRPC4beta/mu-opioid, 1 µM (AID 2461;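 active means primary screen active and over 50% activation in each of two duplicate runs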). Conditions: Fluo4 calcium fluorescence, at 1 µM; active compounds read high.
Test [3] relates to TRPC4 (transient receptor potential cation channel C4 beta), mouse. Briefly: positive allosteric modulators of mouse TRPC4, confirmation, cell-based, second round, Fluo-4, HEK293 TRPC4beta/mu-opioid, 1 µM (AID 2554). Conditions: DAMGO EC20, Fluo-4 calcium flux, at 1 µM; active compounds read high. A general note: Calcium flux is commonly read through the fluorescence of an indicator in the cells.

Test [4] relates to TRPC4 beta (transient receptor potential cation channel C4), mouse. Briefly: positive allosteric modulators of mouse TRPC4, confirmation, cell-based, Fluo-4, HEK293 TRPC4beta/mu-opioid (AID 2555;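 active means primary screen hit whose calcium fluorescence ratio, in both repeats, exceeds the weak agonist control mean by 3 SD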). Conditions: DAMGO EC20, Fluo-4 calcium flux, at 10 µM; active compounds read high.
Test [5] has as its target Short transient receptor potential channel 4 (Mus musculus) (UniProt Q9QUQ5). Briefly: inhibitors of mouse TRPC4 channel, confirmation, cell-based, Fluo4, HEK293 TRPC4beta/mu-opioid (AID 2636;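 active means calcium signal cut by more than 3 SD below the full-agonist control yet still positive, in both repeats and the earlier primary screen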). The following applies: DAMGO, Fluo4 calcium flux, at 10 µM; active compounds read high.
For test [6] the target is unchanged. Briefly: inhibitors of mouse TRPC4 channel, confirmation, cell-based, second round, Fluo4, HEK293 TRPC4beta/mu-opioid, 1 µM (AID 2637;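 active means calcium signal ratio cut to more than 3 SD under the fully stimulated control mean yet still positive, in both repeats and the primary screen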). The following applies: Fluo4 calcium flux, DAMGO, at 1 µM; active compounds read high.
Test [7] shares this target. Briefly: mouse TRPC4 channel activators, dose response, cell-based, HEK293 TRPC4/mu-opioid, Fluo-4 calcium (AID 434937;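 active means primary screen activator hit with a dose response curve and TRPC4 channel activation at any tested dose; inactive means no activation, no dose response, or not a primary hit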).
The target is the same in test [8]. Briefly: TRPC4 positive allosteric modulators, dose response, cell-based, HEK293 TRPC4/mu-opioid, Fluo-4 calcium, EC20 DAMGO (AID 434941;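 active means earlier screen potentiator hit that boosts the TRPC4 ion channel at some dose, with a dose response; inactive means no potentiation, no dose response, or not a prior hit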;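 further: calcium entry triggered by an EC20 dose of DAMGO at the co-expressed mu-opioid receptor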).
The target is the same in test [9]. Briefly: mouse TRPC4 channel inhibitors, dose response, cell-based, HEK293 TRPC4/mu-opioid, Fluo-4 calcium (AID 434942;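 active means primary screen inhibitor hit that blocks the TRPC4 channel at some tested dose, yielding a dose curve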).
Test [10] concerns the target Short transient receptor potential channel 6 (Mus musculus) (UniProt Q61143). Briefly: inhibition of mouse TRPC6 channel, confirmation, selectivity assay for TRPC4 inhibitor project, cell-based, HEK293, membrane potential dye, duplicate (AID 434948;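 active means active in primary screen and both duplicates, each dropping signal beyond three positive-control SD with fluorescence still positive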). The following applies: HEK293 TRPC6, membrane potential dye fluorescence, at 10 µM, stimulated with maximal-effect acetylcholine; active compounds read high.

Test [11] has the same target. Briefly: activation of mouse TRPC6 channel, confirmation, selectivity assay for TRPC4 activator project, cell-based, HEK293, membrane potential dye, duplicate (AID 434950;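 active means membrane potential signal rise above negative control mean plus 3 SD in both duplicates, also active in the earlier TRPC4 screen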). Conditions: HEK293 TRPC6, membrane potential fluorescence, at 10 µM; active compounds read high.
For test [12] the target is unchanged. Briefly: TRPC6 potentiation by TRPC4 potentiator hits, confirmation, selectivity assay for TRPC4 potentiator project, HEK293 cells, membrane potential dye, duplicate (AID 434952;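 active means compound raising the membrane signal above positive-control mean plus 3 SD in both repeats, and a primary screen hit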). The following applies: HEK293 TRPC6, membrane potential dye fluorescence, at 10 µM, maximal acetylcholine added after compound; active compounds read high.
Test [13] addresses Short transient receptor potential channel 4 (Mus musculus) (UniProt Q9QUQ5). Briefly: calcium flux activators in TRPC4/5HT1a cells, counter-screen for TRPC4 activator project, cell-based, second counter screen, HEK293 TRPC4/5HT1a, Fluo-4 (AID 434977;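 active means calcium signal rise above buffer-control mean plus 5 SD in both duplicates, and also a hit in the primary screen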). Conditions: Fluo-4 calcium flux, at 10 µM; active compounds read high.
Test [14] is described as follows: calcium flux inhibitors in TRPC4/5HT1a cells, confirmation, counter-screen for TRPC4 inhibitor project, cell-based, second counter screen, HEK293 TRPC4/5HT1a, Fluo-4 (AID 434978;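 active means primary screen active whose calcium signal fell more than 3 SD beyond the full-serotonin control mean in both duplicate plates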;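 on outcome: serotonin given first at submaximal then at maximal dose after compound preincubation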). The following applies: Fluo-4 calcium flux, at 10 µM, serotonin added to trigger calcium flux; active compounds read high.
Test [15] has as its system TRPC4 (mouse), co-expressed with 5HT1a in HEK293. Briefly: calcium flux potentiators in TRPC4/5HT1a cells, confirmation, counter-screen for TRPC4 potentiator project, cell-based, second counter screen, HEK293 TRPC4/5HT1a, Fluo-4 (AID 434979;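 active means signal rise over 3 SD above mean of control wells given weak agonist, in both repeats and first screen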). Conditions: Fluo-4 calcium flux, at 10 µM, serotonin added at its EC20 dose; active compounds read high.
Test [16] can be described thus: calcium flux activation in mu-opioid HEK293 cells, confirmation, counter-screen for TRPC4 activator project, cell-based, HEK293 mu-opioid receptor line (AID 449723;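 active means hit in primary screen, with calcium signal over 5 SD above buffer well mean in both duplicates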;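 further: counter screen cells carry the mu-opioid receptor alone and lack TRPC4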). Conditions: Fluo-4 calcium fluorescence, at 10 µM; active compounds read high.
Test [17] can be described thus: calcium flux enhancement in mu-opioid HEK293 cells, confirmation, counter-screen for TRPC4 allosteric potentiator project, cell-based, HEK293 mu-opioid receptor line (AID 449724;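 active means calcium signal rise more than 3 SD above the low-dose agonist control mean, in both duplicate plates and the primary screen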;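 further: HEK293 cells carrying mu-opioid receptor only with no TRPC4 channel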). The following applies: Fluo-4 calcium flux, at 10 µM, compound added before EC20 DAMGO stimulus; active compounds read high.

For some assays here: Potency and affinity values are given separately. Calls of active or inactive are those of the source.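 How the source made its calls, unless noted: active means primary screen hit whose fluorescence ratio, in both repeats, exceeds the weak agonist control mean by 3 SD; inactive means the rest.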

Sequence of Short transient receptor potential channel 6 (Mus musculus) (Q61143 whole entry, looked up): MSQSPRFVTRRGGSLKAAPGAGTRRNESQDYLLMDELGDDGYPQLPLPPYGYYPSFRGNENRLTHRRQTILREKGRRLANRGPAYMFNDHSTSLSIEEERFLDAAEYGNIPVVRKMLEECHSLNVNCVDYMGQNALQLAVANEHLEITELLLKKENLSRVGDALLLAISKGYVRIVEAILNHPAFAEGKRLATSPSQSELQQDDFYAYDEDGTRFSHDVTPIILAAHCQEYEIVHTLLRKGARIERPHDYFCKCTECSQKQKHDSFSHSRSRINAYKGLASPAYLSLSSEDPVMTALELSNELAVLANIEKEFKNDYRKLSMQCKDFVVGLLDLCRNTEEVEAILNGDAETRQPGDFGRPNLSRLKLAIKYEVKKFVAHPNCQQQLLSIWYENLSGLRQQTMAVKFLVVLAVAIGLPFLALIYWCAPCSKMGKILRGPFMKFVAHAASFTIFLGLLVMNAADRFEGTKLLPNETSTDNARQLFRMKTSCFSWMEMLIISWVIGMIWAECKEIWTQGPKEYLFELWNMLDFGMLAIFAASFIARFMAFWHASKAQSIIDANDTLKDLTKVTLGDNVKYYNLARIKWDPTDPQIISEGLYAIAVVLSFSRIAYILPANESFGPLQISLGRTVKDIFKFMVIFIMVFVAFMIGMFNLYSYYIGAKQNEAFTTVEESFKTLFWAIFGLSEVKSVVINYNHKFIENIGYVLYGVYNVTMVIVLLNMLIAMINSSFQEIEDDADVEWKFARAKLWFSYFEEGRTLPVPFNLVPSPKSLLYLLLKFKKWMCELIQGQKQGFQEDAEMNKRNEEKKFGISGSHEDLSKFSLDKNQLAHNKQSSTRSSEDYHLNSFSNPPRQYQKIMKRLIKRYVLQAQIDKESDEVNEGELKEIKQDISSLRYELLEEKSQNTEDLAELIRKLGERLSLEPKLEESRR
Sequence of Short transient receptor potential channel 4 (Mus musculus) (Q9QUQ5 whole entry, looked up): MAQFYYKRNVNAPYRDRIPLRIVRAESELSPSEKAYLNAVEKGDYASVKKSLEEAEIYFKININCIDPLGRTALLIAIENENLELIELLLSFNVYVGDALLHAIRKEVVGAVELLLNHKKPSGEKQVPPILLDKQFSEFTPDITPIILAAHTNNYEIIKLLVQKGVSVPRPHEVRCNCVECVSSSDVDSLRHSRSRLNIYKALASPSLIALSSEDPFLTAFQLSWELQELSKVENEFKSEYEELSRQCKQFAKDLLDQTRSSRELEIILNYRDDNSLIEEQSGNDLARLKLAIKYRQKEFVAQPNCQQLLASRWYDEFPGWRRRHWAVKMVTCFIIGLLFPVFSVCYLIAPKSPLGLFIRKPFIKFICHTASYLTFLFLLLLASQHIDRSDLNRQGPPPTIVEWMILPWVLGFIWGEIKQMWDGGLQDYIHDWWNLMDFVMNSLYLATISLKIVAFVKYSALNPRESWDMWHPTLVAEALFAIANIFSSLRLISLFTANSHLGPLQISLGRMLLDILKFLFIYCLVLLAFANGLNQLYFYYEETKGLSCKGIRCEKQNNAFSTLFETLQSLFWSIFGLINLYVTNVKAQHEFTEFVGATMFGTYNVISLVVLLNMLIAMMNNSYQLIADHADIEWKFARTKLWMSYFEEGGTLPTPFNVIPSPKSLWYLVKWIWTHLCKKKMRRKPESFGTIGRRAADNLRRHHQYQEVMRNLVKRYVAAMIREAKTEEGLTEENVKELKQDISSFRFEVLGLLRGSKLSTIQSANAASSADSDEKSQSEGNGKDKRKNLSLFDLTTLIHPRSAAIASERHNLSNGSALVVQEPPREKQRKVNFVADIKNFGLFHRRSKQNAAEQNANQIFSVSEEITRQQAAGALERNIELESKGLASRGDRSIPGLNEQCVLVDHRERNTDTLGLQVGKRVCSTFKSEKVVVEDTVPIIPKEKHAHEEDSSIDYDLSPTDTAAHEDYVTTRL

Regarding `CCOC(=O)C(CCCCCOc1ccc([N+](=O)[O-])cc1)C(=O)OCC`, the outcome in test [1], in test [2], in [3], in test [5], in [6] and in test [7] was inactive. The outcome in test [8], in [9], in test [10], in test [11], in test [12] and in test [13] was inactive. For the same compound, the result in test [14], in [15], in test [16] and in [17] was inactive. The potentiation in test [4] is 10% (active).

Take `CCCn1c(N)c(C(=O)CSc2n[nH]c(-c3ccc(C)cc3)n2)c(=O)[nH]c1=O`: the outcome in test [1], in test [2], in [3], in test [4], in test [5] and in test [6] was inactive. Moreover, the result in test [7], in [8], in test [9], in test [10], in test [11] and in test [12] was inactive. In addition, the outcome in test [13], in test [14], in test [15], in test [16] and in [17] was inactive.

On to `COc1ccccc1N1CCN(c2ncc(C(=O)N3CCN(c4cccc(Cl)c4)CC3)c3ccccc23)CC1`, for which the outcome in test [1], in [2], in [3], in test [4], in test [5] and in test [6] was inactive. Also, the outcome in [7], in test [8], in test [9], in test [10], in [11] and in test [12] was inactive. The result in [13], in test [14], in test [16] and in [17] was inactive. Further, in test [15], the potentiation was 13.4% (active).

In the case of `CC(C)Cc1nc(N2CCN(C(=O)C(C)C)CC2)c(C#N)c2c1CCC2`, the outcome in test [1], in test [2], in test [3], in test [5], in [6] and in test [7] was inactive. Besides, the result in test [8], in [9], in test [10], in test [11], in [12] and in test [13] was inactive. The result in test [14], in test [15], in test [16] and in test [17] was inactive. The potentiation in [4] is 33% (active).

Consider `CCc1cc(=O)oc2c(CNCc3ccccc3F)c(O)c(Cl)cc12`, for which the outcome in [1], in test [2], in test [3], in [4], in test [5] and in test [6] was inactive. The result in test [7], in test [8], in [9], in [10], in test [11] and in [12] was inactive. Besides, the outcome in [13], in test [14], in test [15], in test [16] and in test [17] was inactive.

Consider `CC1CCCCC1NS(=O)(=O)c1ccc(S(=O)(=O)N2CCCC2)cc1` (configuration not stated), for which the outcome in test [1], in test [2], in test [3], in [5], in test [6] and in test [7] was inactive. Besides, the result in test [8], in [9], in test [10], in test [11], in test [12] and in test [13] was inactive. In addition, the result in test [14], in test [16] and in [17] was inactive. The values for the potentiation in [4] and in test [15] were 32% (active) and 11.2% (active), respectively.

`COc1ccccc1CC(=O)N1CCN(S(=O)(=O)c2ccccc2)CC1`: the outcome in test [1], in test [2], in test [3], in test [5], in [6] and in test [7] was inactive. Further, the outcome in [8], in [9], in test [10], in [11], in test [12] and in test [13] was inactive. For the same compound, the outcome in test [14], in [16] and in test [17] was inactive. Further, the potentiation is 24% (active) in test [4] and 44.4% (active) in test [15].

For `CCC(C(=O)Nc1ccccc1OC)n1c(C(=O)OC)cc2ccsc21` (configuration not stated), the result in [1], in test [2], in test [3], in [5], in test [6] and in test [7] was inactive. Besides, the result in [8], in [9], in test [10], in test [11], in [12] and in test [13] was inactive. For the same compound, the result in [14], in [16] and in test [17] was inactive. Also, the potentiation is 17% (active) in test [4] and 75.5% (active) in test [15].

For `COC(=O)[C@H](Cc1ccccc1)NC(=O)c1ccc2ccccc2n1`, the outcome in test [1], in test [2], in test [3], in [5], in test [6] and in test [7] was inactive. Moreover, the outcome in test [8], in test [9], in test [10], in test [11], in [12] and in test [13] was inactive. For the same compound, the result in test [14], in test [16] and in [17] was inactive. Moreover, the potentiation in [4] is 81% (active); in test [15], 59.7% (active).

Consider `O=c1c2ccccc2oc2nc(C3CCCCC3)n(Cc3ccco3)c(=O)c12`, for which the result in test [1], in test [2], in test [5], in test [6], in [7] and in test [8] was inactive. Further, the result in test [9], in test [10], in [11], in test [12], in test [13] and in test [14] was inactive. Moreover, the result in test [16] and in [17] was inactive. Further, the values for the potentiation in [3], in test [4] and in test [15] were 10% (active), 11% (active) and 30.7% (active), respectively.

Regarding `O=C(C1CC1)N1CCc2cc(S(=O)(=O)NC3CCN(Cc4ccccc4)CC3)ccc21`, the outcome in test [1], in test [2], in [3], in test [4], in test [5] and in test [6] was inactive. Also, the outcome in test [7], in test [8], in test [9], in test [10], in test [11] and in test [12] was inactive. Further, the result in [13], in test [14], in test [15], in [16] and in test [17] was inactive.

`CCOc1ccc(S(=O)(=O)N2CCN(C(=S)NC3CC3)CC2)cc1`: the outcome in test [1], in test [2], in [3], in test [5], in test [6] and in [7] was inactive. The result in test [8], in [9], in test [10], in test [11], in [12] and in test [13] was inactive. Further, the outcome in test [14], in [16] and in test [17] was inactive. Besides, the potentiation was 9% (active) in test [4] and 30.7% (active) in test [15].

Turning to `COc1ccc(OC)c(Nc2c3c(nc4ccccc24)CCC3)c1`, the result in test [1], in [2], in [3], in test [4], in [6] and in [7] was inactive. Further, the outcome in test [8], in test [9], in [10], in test [11], in test [12] and in test [13] was inactive. The result in test [15], in [16] and in test [17] was inactive. For the same compound, the inhibition is 67% (active) in test [5] and 30.5% (active) in [14].

For `O=C1CCCC(=O)N1c1ccc(N2CCN(c3ccc([N+](=O)[O-])cc3)CC2)c([N+](=O)[O-])c1`, the result in test [1], in test [2], in test [3], in test [5], in test [6] and in test [7] was inactive. Also, the outcome in test [8], in [9], in [10], in [11], in test [12] and in test [13] was inactive. The result in test [14], in [16] and in test [17] was inactive. Also, the potentiation is 11% (active) in [4] and 14.9% (active) in [15].

For the compound `Cc1ccc(NC(=O)c2cccs2)cc1`, the outcome in test [1], in [2], in test [3], in [4], in [5] and in test [6] was inactive. For the same compound, the outcome in test [7], in test [8], in test [9], in test [10], in test [11] and in test [12] was inactive. Besides, the outcome in [13], in [14], in test [15], in test [16] and in test [17] was inactive.

With `COc1ccc(C(CNC(=O)C2CC2)N(C)C)cc1` (configuration not stated), the outcome in test [1], in [2], in test [3], in [4], in test [5] and in test [6] was inactive. Besides, the outcome in test [7], in [8], in test [9], in test [10], in [11] and in test [12] was inactive. Further, the result in test [13], in [14], in [15], in [16] and in test [17] was inactive.

Usually inhibition stands for how much of the control response was suppressed.
